Experimental data: PubChem BioAssay (NCI)
The panel holds about 79,000 compounds, 15% with a hit somewhere; the sample as a whole holds those more often. Cut-off read from the data, not from the text of the source: active = growth inhibition above about 70%; inactive = the rest.

Tests used:
[1] = NCI Yeast Anticancer Drug Screen. Data for the rad50 strain (AID 155);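 note: 0% = growth of vehicle-only cultures of the same strain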; settings: S. cerevisiae rad50 strain growth inhibition; at 50.0 µM; hits give high values
How it was run: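 Readout: growth inhibition relative to vehicle-treated cultures. Compound exposure was carried out in a genetically defined yeast strain deficient in DNA damage repair.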

[2] = NCI Yeast Anticancer Drug Screen. Data for the mec2-1 strain (AID 157); settings: S. cerevisiae mec2-1 strain, at 50.0 µM, hits give high values
How it was run: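 Mutant yeast (mec2-1) grown with compound; growth inhibition relative to vehicle control reported.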

[3] = NCI Yeast Anticancer Drug Screen. Data for the sgs1 mgt1 strain (AID 161);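 note: 0% = growth of cultures given vehicle only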; settings: S. cerevisiae sgs1 mgt1 strain, at 50.0 µM, hits give high values
How it was run: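 Growth of a repair-deficient yeast mutant was monitored after compound treatment and expressed as inhibition relative to vehicle-treated cultures.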

[4] = NCI Yeast Anticancer Drug Screen. Data for the cln2 rad14 strain (AID 165);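 note: 0% = growth equal to vehicle treated cultures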; settings: S. cerevisiae cln2 rad14 strain, at 50.0 µM, hits give high values
How it was run: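 Readout is yeast growth inhibition versus vehicle-treated controls, using a strain with cln2 and rad14 alterations exposed to compound.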

[5] = NCI Yeast Anticancer Drug Screen. Data for the bub3 strain (AID 167); settings: S. cerevisiae bub3 mutant strain, at 50.0 µM, hits give high values
How it was run: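 Readout: yeast growth inhibition, expressed relative to vehicle-only wells. The test organism is a mutant strain from a panel with lesions in DNA repair or checkpoint genes.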

[6] = NCI Yeast Anticancer Drug Screen. Data for the mlh1 rad18 strain (AID 175); settings: S. cerevisiae mlh1 rad18 strain growth inhibition; at 50.0 µM; hits give high values
How it was run: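 Genetically defined yeast (DNA repair-deficient) exposed to compounds; growth inhibition determined relative to vehicle.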

Measured: growth inhibition

CN(C)CCNC(=O)c1cccc2[nH]c(-c3ccncc3)nc12
inactive: [1] 5.9% | [2] -16.2% | [3] -37.4% | [4] -19.9% | [5] -48% | [6] -89.1%

C1=Nc2ccccc2/C1=C/c1c[nH]c2ccccc12
inactive: [1] 11.2% | [2] -10.1% | [3] 5.2% | [4] 17.9% | [5] 1.05% | [6] 17.9%

O=[N+]([O-])c1ccccc1C1N2CCCCC2[C@@H]2c3[nH]c4ccccc4c3CCN12 (stereo not given in full)
inactive: [1] 0.2% | [2] -11.9% | [3] 3.3% | [4] 1.85% | [5] 3.05% | [6] 8.3%

O=C(O)COc1ccccc1-c1ccccc1
inactive: [1] -34.4% | [2] -13.7% | [3] -10.6% | [4] -48.5% | [5] 1.55% | [6] -8.6%

Brc1cc(Br)c(-c2c(Br)cc(Br)cc2Br)c(Br)c1
inactive: [1] -20.8% | [2] -30.2% | [3] -16.1% | [4] 4.2% | [5] -7.5% | [6] -15.7%

CCOC(=O)c1sc(SC)nc1NC(=O)c1ccc(Cl)cc1
inactive: [1] -26.6% | [2] 19.8% | [3] -49.6% | [4] 0.7% | [5] -2.55% | [6] -24.7%

Nc1nc(N)nc(CCC(Br)(Br)Br)n1
inactive: [1] 26.6% | [2] 4.75% | [3] 30.8% | [4] 19.9% | [5] 21.9% | [6] 11.1%

COc1ccc2c(c1)C/C(=C\c1cccc3ccccc13)C2=O
inactive: [1] -51.9% | [2] -19.3% | [3] -0.15% | [4] -23.1% | [5] 28.1% | [6] -0.7%

CN1C(=O)C(C)(O)Sc2ccccc21 (stereo not given)
inactive: [1] -1.2% | [2] -19.4% | [3] -36.2% | [4] -17.9% | [5] -9.2% | [6] 0.1%

COC(=O)c1ccc(OC(=O)Nc2ccc(C)cc2)cc1
inactive: [1] -7.15% | [2] -9.6% | [3] -8.45% | [4] -9.4% | [5] 13.6% | [6] -6.6%

CC(=O)NC(CCCCNC(=O)NCCCl)C(=O)NCc1ccccc1 (stereo not given)
inactive: [1] 3.3% | [2] -22.8% | [3] -2.85% | [4] 20.8% | [5] -12% | [6] -8.9%

O=[N+]([O-])c1cc(F)cc(I)c1
inactive: [1] -3.15% | [2] -38.6% | [3] 2.15% | [4] 15.8% | [5] 4.25% | [6] -5%

COc1cc(CC(NC(=O)c2ccccc2)C(C)=O)cc(OC)c1OC (stereo not given)
inactive: [1] -9.7% | [2] 9.35% | [3] -5.4% | [4] -26.2% | [5] 27.8% | [6] -4.1%

COc1cc2c(c(OC)c1OC)-c1ccc(SC)c(=O)cc1[C@@H](NC(=O)CO)CC2
inactive: [1] 30% | [2] 14.3% | [3] 19.6% | [4] 19.6% | [5] 21.1% | [6] 22.2%

Nc1ccc2c(c1)Oc1c(F)c(F)cc3c(=O)c(C(=O)O)cn-2c13
inactive: [1] 6.9% | [2] 11.2% | [3] 7.7% | [4] 16.1% | [5] 0% | [6] 48.1%

CN1/C(=C\N=O)C(C)(C)N(O)C1(C)C
inactive: [1] 16.6% | [2] -13.9% | [3] 2.55% | [4] 17.2% | [5] 5.85% | [6] -85.7%

CC1(C)CCC2(C)CC=C3C(C)(CCC4C3(C)CCC3C(C)(C)C(O)CCC43C)C2C1 (stereo not given)
inactive: [1] 0.9% | [2] -4.2% | [3] -23.2% | [4] -10.3% | [5] -18% | [6] -10.4%

OCCCNCc1ccncc1
inactive: [1] 22.8% | [2] -15.8% | [3] -14.6% | [4] 33.5% | [5] -16.2% | [6] -3.55%

BrCC(Br)c1ccc(C(Br)CBr)cc1 (stereo not given)
inactive: [1] 7.65% | [2] -21.6% | [3] 25.1% | [4] 14.7% | [5] 1.5% | [6] 12.1%

CNS(=O)(=O)c1c(C)cccc1CC(=O)c1ccccc1
inactive: [1] -4.3% | [2] 0.65% | [3] 12.2% | [4] -12.8% | [5] 14.8% | [6] -8.2%
